Experimental data published in PubChem BioAssay AID651623 (National Center for Advancing Translational Sciences (NCATS), 2012).
Calls of active or inactive are those of the source.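 How the source made its calls: active means inhibition of at least 60% at 114 µM; inconclusive means inhibition from 30% up to below 60% at 114 µM; inactive means inhibition below 30% at 114 µM.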

The compounds below were run against Ubiquitin carboxyl-terminal hydrolase 8 (Homo sapiens) (UniProt P40818) (assay: Inhibitors of USP1/UAF1: SAR in USP8 diubiquitin SDS-PAGE gel assay). Conditions: USP8 K63 diubiquitin cleavage; series mostly up to 114 µM.
Sequence of Ubiquitin carboxyl-terminal hydrolase 8 (Homo sapiens) (P40818 whole entry, looked up): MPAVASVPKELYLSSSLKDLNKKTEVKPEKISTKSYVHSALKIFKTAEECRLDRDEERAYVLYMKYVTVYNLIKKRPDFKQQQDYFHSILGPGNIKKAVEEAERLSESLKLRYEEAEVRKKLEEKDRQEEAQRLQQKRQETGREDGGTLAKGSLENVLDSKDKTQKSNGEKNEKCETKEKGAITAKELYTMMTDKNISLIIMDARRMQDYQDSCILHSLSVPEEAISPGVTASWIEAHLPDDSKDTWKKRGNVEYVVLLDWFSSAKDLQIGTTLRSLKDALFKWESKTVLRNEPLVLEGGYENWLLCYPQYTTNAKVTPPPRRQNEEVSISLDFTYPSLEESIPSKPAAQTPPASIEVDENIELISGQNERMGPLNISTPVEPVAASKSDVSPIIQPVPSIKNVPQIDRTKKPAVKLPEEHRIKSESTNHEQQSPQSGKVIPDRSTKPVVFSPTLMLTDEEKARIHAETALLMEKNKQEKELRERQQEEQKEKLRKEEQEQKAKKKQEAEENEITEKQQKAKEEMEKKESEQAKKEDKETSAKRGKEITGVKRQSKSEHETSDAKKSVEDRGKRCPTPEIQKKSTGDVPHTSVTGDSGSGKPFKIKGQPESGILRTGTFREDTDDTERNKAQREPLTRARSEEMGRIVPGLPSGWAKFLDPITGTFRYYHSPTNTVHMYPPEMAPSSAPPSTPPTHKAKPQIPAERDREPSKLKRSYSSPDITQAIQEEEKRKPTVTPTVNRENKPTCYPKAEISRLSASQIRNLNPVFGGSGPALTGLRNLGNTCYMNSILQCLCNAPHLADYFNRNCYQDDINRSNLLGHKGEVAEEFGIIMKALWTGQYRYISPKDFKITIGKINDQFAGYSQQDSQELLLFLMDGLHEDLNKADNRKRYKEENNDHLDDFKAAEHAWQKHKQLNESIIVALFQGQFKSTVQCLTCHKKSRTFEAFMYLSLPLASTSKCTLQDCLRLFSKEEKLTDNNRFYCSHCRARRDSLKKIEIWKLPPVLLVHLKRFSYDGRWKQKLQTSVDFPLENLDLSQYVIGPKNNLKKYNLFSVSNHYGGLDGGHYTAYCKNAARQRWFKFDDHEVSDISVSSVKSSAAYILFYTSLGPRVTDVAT
From the text: Deubiquitinating enzymes (DUBs) are a class of enzymes that can cleave isopeptide bond formed between the C-terminal carboxylate of ubiquitin and a lysine side-chain amino group on the target protein. Among them, ubiquitin specific proteases (USPs) constitute the largest DUB family. Human USPs are emerging as promising targets for pharmacological intervention because of their connection to a number of human diseases, including prostate, colon and breast cancer (1, 2), pediatric acute lymphoblastic leukemia (3), and familial cylindromatosis (4). The advantage of inhibiting USPs lies in the potential specificity of therapeutic intervention that can lead to better efficacy and reduce nonspecific side effects. In a collaboration between the University of Delaware and the NIH Chemical Genomics Center, a high-throughput screen assay was developed to screen for USP1/UAF1 inhibitors (5). […]
The inhibition assay contains 80 nM USP8, 2 microM K63 linked diubiquitin, and inhibitors at varied concentrations (0.08 microM - 114 microM). […] The intensity of the individual diubiquitin and monoubiquitin band was quantified using Quantity One 4.3.1 (Biorad, Hercules, CA). The percentage of the conversion was determined and used to calculate the reaction rate. […]

SMILES	outcome
Cc1cnc(-c2ccccc2C(C)C)nc1NCc1ccc(-n2ccnn2)cc1	inactive
